Measurements reported in PubChem BioAssay AID1159580 (chemical genetic matrix, 2015).
Values joined by “and” are separate entries in the source; they are usually repeats but may differ in a detail not shown here. Equal values may be shown once. About 2,000 (36%) of roughly 5,500 compounds were called active. Inconclusive results (about 18%) are left out. No stated cut-off is given here; in the data, active means normalized growth mostly below about 0.91 (no sharp cut-off); inconclusive means no clear call, values can overlap the other calls; inactive means mostly above about 0.92. The list shows a part of the results.

Assay: chemical genetic growth profiling, strain panel (AID 1159580);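 further: tested at 20 µM; growth read once vehicle control cultures reached saturation at 30 °C; 1 = growth at the plate median or of vehicle wells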
Conditions: S. cerevisiae deletion strains, growth OD

Measured: normalized growth

CC(C(=O)O)c1ccc(C(=O)c2cccs2)cc1 (configuration not stated)
inactive: locus YAL021C, strain ccr4, stronger effect = lower value 1.02 | locus YAL026C, strain drs2, stronger effect = lower value 1.01 | locus YAL030W, strain snc1, stronger effect = lower value 1 | locus YBL061C, strain skt5, stronger effect = lower value 1 | locus YBR009C, strain hhf1, stronger effect = lower value 1.01 | locus YBR021W, strain FUR4, stronger effect = lower value 0.987 | locus YBR023C, strain chs3, stronger effect = lower value 0.995 | locus YBR171W, strain sec66, stronger effect = lower value 0.985 | locus YBR229C, strain ROT2, stronger effect = lower value 1.01 | locus YBR231C, strain swc5, stronger effect = lower value 1 | locus YBR279W, strain paf1, stronger effect = lower value 0.996 | locus YCL011C, strain gbp2, stronger effect = lower value 1.01 | locus YCL016C, strain dcc1, stronger effect = lower value 0.998 | locus YCL029C, strain bik1, stronger effect = lower value 1.01 | locus YCL061C, strain MRC1, stronger effect = lower value 1.01 | locus YCL069W, strain vba3, stronger effect = lower value 0.997 | locus YCR088W, strain abp1, stronger effect = lower value 0.996 | locus YDL005C, strain med2, stronger effect = lower value 0.995 | locus YDL035C, strain GPR1, stronger effect = lower value 1.01 | locus YDL040C, strain nat1, stronger effect = lower value 0.998 | locus YDL074C, strain BRE1, stronger effect = lower value 1 | locus YDL101C, strain DUN1, stronger effect = lower value 1.01 | locus YDL134C, strain PPH21, stronger effect = lower value 1 | locus YDL185W, strain tfp1, stronger effect = lower value 0.999 | locus YDL192W, strain arf1, stronger effect = lower value 1.01 | locus YDR001C, strain nth1, stronger effect = lower value 0.993 | locus YDR069C, strain doa4, stronger effect = lower value 0.994 | locus YDR101C, strain arx1, stronger effect = lower value 1 | locus YDR137W, strain rgp1, stronger effect = lower value 0.963 | locus YDR159W, strain sac3, stronger effect = lower value 0.991 | locus YDR162C, strain NBP2, stronger effect = lower value 1.01 | locus YDR195W, strain ref2 0.976 | locus YDR297W, strain sur2, stronger effect = lower value 0.999 | locus YDR318W, strain mcm21, stronger effect = lower value 1.02 | locus YDR334W, strain swr1, stronger effect = lower value 0.989 | locus YDR335W, strain msn5, stronger effect = lower value 1.01 | locus YDR388W, stronger effect = lower value 1.02 | locus YDR392W, strain spt3, stronger effect = lower value 1.03 | locus YDR502C, strain sam2, stronger effect = lower value 1.03 | locus YEL003W, strain gim4, stronger effect = lower value 0.987 | locus YEL037C, strain rad23, stronger effect = lower value 1 | locus YEL061C, strain CIN8 (second series), stronger effect = lower value 1 | locus YEL061C, strain CIN8, stronger effect = lower value 1 | locus YER015W, strain faa2, stronger effect = lower value 0.989 | locus YER016W, strain bim1, stronger effect = lower value 1.02 | locus YER110C, stronger effect = lower value 1.02 | locus YER111C, strain swi4, stronger effect = lower value 0.985 | locus YER155C, strain BEM2 (second series), stronger effect = lower value 1 | locus YER155C, strain BEM2, stronger effect = lower value 0.992 | locus YER167W, strain BCK2, stronger effect = lower value 1 | locus YFR010W, strain ubp6, stronger effect = lower value 0.991 | locus YGL078C, strain dbp3, stronger effect = lower value 1.01 | locus YGL086W, strain mad1, stronger effect = lower value 1 | locus YGL167C, strain pmr1, stronger effect = lower value 0.994 | locus YGL173C, strain kem1, stronger effect = lower value 0.993 | locus YGL227W, strain vid30, stronger effect = lower value 0.99 | locus YGL240W, strain doc1, stronger effect = lower value 1 | locus YGL248W, strain PDE1, stronger effect = lower value 1.01 | locus YGL253W, strain hxk2, stronger effect = lower value 1.01 | locus YGR135W, strain pre9, stronger effect = lower value 1.01 | locus YGR252W, strain gcn5, stronger effect = lower value 1 | locus YHR013C, strain ard1, stronger effect = lower value 0.989 | locus YHR027C, strain rpn1, stronger effect = lower value 1.01 | locus YHR030C, strain SLT2, stronger effect = lower value 0.998 and 1 | locus YHR079C, strain IRE1 (second series), stronger effect = lower value 1.01 | locus YHR079C, strain IRE1, stronger effect = lower value 0.999 | locus YHR094C, strain hxt1, stronger effect = lower value 1.01 | locus YHR129C, strain ARP1, stronger effect = lower value 1 | locus YHR142W, strain chs7, stronger effect = lower value 0.995 | locus YHR200W, strain rpn10, stronger effect = lower value 1.01 | locus YIL066C, strain RNR3, stronger effect = lower value 1.01 | locus YIL073C, strain SPO22, stronger effect = lower value 1.07 | locus YIL125W, strain kgd1, stronger effect = lower value 1.01 | locus YIR030C, strain dcg1, stronger effect = lower value 1.01 | locus YJL092W, strain hpr5, stronger effect = lower value 0.996 | locus YJL095W, strain BCK1 (second series), stronger effect = lower value 1 | locus YJL095W, strain BCK1, stronger effect = lower value 1 and 0.971 | locus YJL115W, strain asf1, stronger effect = lower value 0.995 | locus YJL129C, strain trk1, stronger effect = lower value 0.982 | locus YJL134W, strain LCB3, stronger effect = lower value 1 | locus YJL154C, strain vps35, stronger effect = lower value 0.99 | locus YJL164C, strain tpk1, stronger effect = lower value 1.03 | locus YJL166W, strain qcr8, stronger effect = lower value 0.99 | locus YJL168C, strain set2, stronger effect = lower value 1.01 | locus YJL187C, strain SWE1 (second series), stronger effect = lower value 1.01 | locus YJR043C, strain POL32, stronger effect = lower value 0.982 | locus YJR066W, strain TOR1, stronger effect = lower value 0.952
